Data published in PubChem BioAssay AID463173 (ICCB-Longwood Screening Facility, Harvard Medical School, 2010).
The campaign covered roughly 52,000 compounds. About 1,700 (3.3%) were called active. This is one part of a sample in which actives are shown more often than they occur. Unmarked numbers belong to inactive results. No stated cut-off is given here; in the data, active means survival mostly below about 52% (no sharp cut-off); inactive means mostly above about 56%.

Tested on: Wild type
Assay: S. aureus survival, RN4220 and DeltatarO strains – OD600, teichoic acid synthesis inhibitors, primary screen (AID 463173)
Conditions: S. aureus RN4220 wild type/DeltatarO growth, OD600, 18 h, stronger effect = lower value, screened at 18.75 µg/mL (by protocol)

| Structure (SMILES) | survival |
| --- | --- |
| Cc1ccc(NC(=O)C2CC(=O)n3cnnc3N2)cc1Cl (stereo not given) | 105% |
| CC(=O)Nc1cc(C(=O)NCc2ccc(C)cc2)ccc1S(=O)(=O)c1ccc(Cl)cc1 | 85% |
| CCOC(=O)c1ccc(NC(=O)c2cc3sccc3n2Cc2ccc(Cl)cc2)cc1 | 87% |
| Cc1ccccc1NC(=O)c1c(NC(=O)c2ccco2)sc2c1CCC(C(C)(C)C)C2 (stereo not given) | 75% |
| CCC(C(=O)Nc1cc(C)ccc1OC)n1nnc(C(=O)OC)c1C(=O)OC (stereo not given) | 89% |
| Fc1ccc(-n2ncc3c(N4CCCCCC4)ncnc32)cc1 | 82% |
| CCOc1ccc(CNC(=O)CCS(=O)(=O)c2cc3c4c(c2)CCN4C(=O)CC3)cc1 | 71% |
| CCN(CC)c1cc(NC2CCCCC2)c2c3c(onc13)-c1ccccc1C2=O | 5% (active) |
| Cn1cnnc1SC1CCCCC1NS(=O)(=O)c1ccc(Cl)cc1 (stereo not given) | 103% |
| COc1ccc(NC(=O)Nc2cccc(-c3cn4cccnc4n3)c2)cc1 | 77% |
| CCOC(=O)c1c(Nc2ccc(C)c(C)c2)nnc(-c2ccccc2)c1-c1ccccc1 | 0% (active) |
| CCOc1ccc(OCC)c(NC(=O)c2cnc(SC)nc2-c2ccccc2)c1 | 0% (active) |
| COc1ccccc1NC(=O)C1=C(C)Nc2c(C(=O)Nc3cccc(C)c3)cnn2C1c1ccccc1C (stereo not given) | 69% |
| Cc1ccc(CNC(=O)CSc2nc3ccsc3c(=O)n2-c2ccc(Br)cc2)cc1 | 14% (active) |
| Fc1ccc(Nc2nc(SCc3ccc(Cl)cc3)nc3ccccc23)cc1 | 90% |
| O=S(=O)(c1ccccc1)c1nc(-c2ccccc2Cl)oc1N1CCCCCC1 | 14% (active) |
| CCc1ccccc1N(C)C(=O)c1cc2c(s1)-c1c(C)cccc1OC2 | 69% |
| CCOC(=O)c1cc(-c2ccccc2)n(-c2cccc(C(=O)Nc3cccc(SC)c3)c2)c1C | 0% (active) |
| CCCC(=O)Nc1cc(-c2nnc3c4ccccc4c(C)nn23)ccc1C | 72% |
| COc1cc(SC)ccc1C(=O)N1CCn2c3c(c4cc(C)ccc42)CCCC31 (stereo not given) | 85% |

| Structure (SMILES) | survival |
| --- | --- |
| Cc1ccc2cccc(NC(=O)C(C)Oc3ccc(Cl)cc3Cl)c2n1 (stereo not given) | -9% (active) |
| COc1ccc(CNC(=O)Cc2ccc(NC(=O)N3CCSc4ncccc43)cc2)cc1OC | 75% |
| COc1ccccc1C(=O)Nc1ccccc1OCc1cc(=O)n2ccccc2n1 | 92% |
| COc1cc(OC)c(OC)cc1CN1CCc2nc(N3CCN(c4ccccc4F)CC3)ncc2C1 | 64% |
| COc1cc(C2N=C(N)Nc3nc4ccccc4n32)ccc1OCCC(C)C (stereo not given) | 85% |
| COc1ccc(NS(=O)(=O)c2ccc3nc(-c4ccccc4)[nH]c3c2)cc1 | 81% |
| CN(Cc1ccccc1)S(=O)(=O)c1nnc(NC(=O)c2cccc(Cl)c2)s1 | -1% (active) |
| Cc1cccc(NC(=O)c2ccc3oc(=O)c(S(=O)(=O)c4ccc(F)cc4)cc3c2)c1C | 127% |
| Cc1c(NC(=O)C(C)(C)Oc2ccc(Cl)cc2)cccc1-c1nc2ccccc2o1 | 1% (active) |
| Cc1coc2c(C)c3oc(=O)c(CC(=O)NCCc4ccc(Cl)cc4)c(C)c3cc12 | 99% |
| COc1ccc(Cl)cc1NC(=O)Cn1nc(C(F)(F)F)c2c1CCC2 | 84% |
| CCOC(=O)c1ccc(NC(=O)CCCn2c(=O)c3cccn3c3ccccc32)cc1 | 78% |
| COc1ccc(C2C(=O)N(C3CCC(C)CC3)CC(=O)N2CCC2=CCCCC2)cc1OC (stereo not given) | -3% (active) |
| O=C1OC(c2ccccc2)=N/C1=C1\OC(=O)c2ccccc21 | 104% |
| Cc1cn2c(=O)cc(COC(=O)c3ccc(NC(=O)C(C)Oc4ccccc4)cc3)nc2s1 (stereo not given) | 0% (active) |
| O=C(COc1ccc(Cl)cc1)Nc1ccc(O)c(-c2nc3ccccc3s2)c1 | 69% |
| O=C1C2=C(Nc3ccccc3SC2c2ccc(C(F)(F)F)cc2)c2ccccc21 (stereo not given) | 36% |
| Cn1cc(S(=O)(=O)N2CCCCC2)cc1C(=O)NCc1ccc(Cl)cc1 | 88% |
| Cc1ccc(N2CCN(C(=O)c3cn(C)c4ccc(S(=O)(=O)N5CCC(C)CC5)cc4c3=O)CC2C)cc1 (stereo not given) | 126% |
| O=c1c2cc3c(cc2nc2sc(Nc4ccc(F)c(Cl)c4)nn12)OCO3 | 138% |

| Structure (SMILES) | survival |
| --- | --- |
| Cc1nc2c(-c3ccc(F)cc3)c(C)nn2c(C)c1CCC(=O)N1CCN(c2ccccc2)CC1 | 75% |
| Cc1ccc(C2=NN(CC(=O)NCCN(CC(C)C)CC(C)C)C(=O)CC2)cc1 | 129% |
| CCc1nnc(SCc2ccc(F)cc2Cl)c2cc3sccc3n12 | 93% |
| CCC(=O)Oc1c(Sc2ccc(Cl)cc2)c(C)nn1C(C)(C)C | 60% |
| CCCCOc1ccc(S(=O)(=O)Nc2ccc(-c3ccc(N4CCCCCC4)nn3)cc2)cc1 | 75% |
| Cc1nc2cc(C(F)(F)F)ccc2n1C1CCN(C(=O)C2CC2)CC1 | 95% |
| Cc1cccc(NC(=O)N2CCN(C(=O)c3nsc4ccccc34)CC2)c1C | 72% |
| Cc1oc(-c2ccc(C(=O)NCc3ccccc3)cc2)nc1CN1CCc2ccccc21 | 80% |
| Cc1ccc(-c2nc3c(c(SCc4ccc(Br)cc4)n2)Cc2c(CO)cnc(C)c2O3)cc1 | 81% |
| COc1ccc(CCNC(=O)c2ccc3c(c2)nc2n3CCOC2)cc1OC | -4% (active) |
| CNS(=O)(=O)c1cn(CC(=O)Nc2ccc(F)cc2F)cc1S(=O)(=O)NC | -3% (active) |
| CC(=O)c1cc2c(cc1N/C(=N/S(=O)(=O)c1ccc(C)cc1)c1ccccc1)OCO2 | 88% |
| CCN(c1ccccc1)S(C)(=O)=O | 101% |
| COc1cc(C(=O)Nc2c(C(=O)Nc3ccccc3F)oc3ccccc23)cc(OC)c1OC | 68% |
| CC1=C(C#N)C(NC(=O)c2ccccc2Cl)(C(F)(F)F)C(=O)N1 (stereo not given) | 139% |
| COc1ccc(-c2nc(S(=O)(=O)c3ccccc3)c(N3CCC(C)CC3)o2)cc1 | 89% |
| O=C(NCCS(=O)(=O)N1CCN(c2ccc(F)cc2)CC1)c1cccc(C(F)(F)F)c1 | 72% |
| C=CCn1c(=O)[nH]c(=O)n(CC=C)c1=O | 111% |
| COc1ccc(C2=C(C(C)=O)Sc3nnc(-c4ccccc4)n3N2C(C)=O)cc1 | 76% |
| COc1ccc2cc(C(=O)NCc3ccc4c(c3)CCN4C(=O)c3ccc(F)cc3)[nH]c2c1 | 68% |
